Measurements as given in the supplement of paper PMC10646978.
± gives the standard deviation.

Legend:
Details in all cases: modulator concentration 10 µM
[1] = test system: RAW-Dual (murine macrophage reporter line); assay: NF-kB reporter (SEAP) activity fold change vs agonist alone; higher = enhanced NF-kB activity
How it was run: (§1)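 RAW-Dual murine macrophage reporter cells were plated at 50 000 per well in 384-well plates, pin-transferred compound to 10 μM final, and pre-incubated for 1 hour at 37 °C before a PRR agonist was added and the cells incubated overnight. NF-κB activity was read from supernatant SEAP with QUANTI-Blue at 620 nm absorbance, and IRF activity from Lucia luciferase with QUANTI-Luc by luminescence. Each signal was expressed as fold change by dividing by the mean agonist-only control on the same plate. Two replicate plates were averaged, with errors obtained by propagation.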

[2] = test system: RAW-Dual (murine macrophage reporter line); assay: IRF reporter (Lucia luciferase) activity fold change vs agonist alone; higher = enhanced IRF activity
How it was run: as §1

[3] = test system: RAW-Dual (murine macrophage reporter line); assay: viability score (confluency relative to resting cells, overnight) (fraction); higher = more viable, active = viable (0.7 or more)
How it was run: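 Compound was added at a final 10 μM to RAW-Dual macrophages in 384-well plates and left overnight. Confluency was imaged with IncuCyte, and two masks were generated in IncuCyte software over all imaged wells. Each viability score is confluency relative to resting cells, and a compound met the cutoff only when both masks were above 70% of resting cells.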

[4] = agonist: CpG ODN 1826 0.5 ug/mL

Structure (SMILES)	NF-kB reporter [1, 4]	NF-kB reporter ([1]; agonist: LPS 0.1 ug/mL)	NF-kB reporter ([1]; agonist: MPLA […])	IRF reporter ([2]; agonist: 3'3'-cGAMP 10 ug/mL)	IRF reporter ([2]; agonist: LPS 0.1 ug/mL)	IRF reporter ([2]; agonist: MPLA […])	viability score [3]
CN(C)CC(c1ccc(O)cc1)C1(O)CCCCC1 (centres undefined)	0.971 ± 0.16	1.07 ± 0.26	0.893 ± 0.054	0.897 ± 0.045	1.44 ± 0.32	1.17 ± 0.092	0.992 (active)
Cc1ccn2c(-c3csc(NCc4ccccc4)n3)c(C)nc2c1	0.787 ± 0.061	1.03 ± 0.048	1.19 ± 0.15	0.442 ± 0.05	1.38 ± 0.082	1.46 ± 0.12	1.01 (active)
CCOc1ccc(C(=O)NCc2cccnc2)cc1Br	1.23 ± 0.07	1.06 ± 0.14	1.04 ± 0.036	0.911 ± 0.058	0.934 ± 0.14	1.08 ± 0.26	0.999 (active)
CCS(=O)(=O)N1CCC(Oc2cc(C)nc(C)n2)CC1	1.23 ± 0.07	0.996 ± 0.086	0.963 ± 0.046	0.982 ± 0.05	1.05 ± 0.049	0.916 ± 0.093	0.997 (active)
C=C1c2cccc(O)c2C(=O)C2=C(O)[C@]3(O)C(=O)C(C(N)=O)=C(O)[C@@H](N(C)C)[C@@H]3[C@@H](O)[C@H]12.Cl	1.16 ± 0.29	0.985 ± 0.064	0.952 ± 0.07	0.914 ± 0.045	1.22 ± 0.23	1.14 ± 0.13	0.962 (active)
CCc1ccc(Cc2ccc3c(c2)[C@]2(OC3)O[C@H](CO)[C@@H](O)[C@H](O)[C@H]2O)cc1.O	1.04 ± 0.29	1.08 ± 0.054	1.07 ± 0.094	0.883 ± 0.033	1.04 ± 0.12	1.16 ± 0.26	0.987 (active)
Cl.Cl.Fc1ccc(C(c2ccc(F)cc2)N2CCN(CC=Cc3ccccc3)CC2)cc1	0.834 ± 0.063	0.999 ± 0.065	1.15 ± 0.029	0.956 ± 0.089	0.896 ± 0.051	1.1 ± 0.16	0.996 (active)
COc1cccc(CCc2ccccc2OCC(CN(C)C)OC(=O)CCC(=O)O)c1.Cl (centres undefined)	0.428 ± 0.063	0.948 ± 0.3	0.925 ± 0.057	0.512 ± 0.018	1.25 ± 0.31	0.984 ± 0.19	0.995 (active)
COc1ccc(CNC(=O)c2cnc3n(c2=O)CCS3)cc1	1.21 ± 0.29	1.04 ± 0.055	2.54 ± 1.4	0.934 ± 0.038	1.1 ± 0.15	1.25 ± 0.19	1 (active)
CC1CC(=O)C2=C(C1)OC(N)=C(C#N)C2c1cccc2ccccc12 (centres undefined)	1.04 ± 0.059	1.06 ± 0.065	1.03 ± 0.11	0.988 ± 0.033	1.26 ± 0.088	1.24 ± 0.14	1 (active)
COC(=O)C1C(=O)C(=CNc2ccccc2O)C(=O)CC1(C)C (centres undefined)	1.66 ± 0.29	1.53 ± 0.13	2.44 ± 0.19	0.183 ± 0.011	1.19 ± 0.11	1.02 ± 0.14	0.557 (inactive)
COc1ccc(C(=O)CSc2nnc(NC(=O)C3CC(=O)N(c4cccc(OC)c4)C3)s2)cc1 (centres undefined)	1.15 ± 0.066	1.11 ± 0.11	1.23 ± 0.13	0.528 ± 0.026	0.758 ± 0.059	0.708 ± 0.23	1.01 (active)
Oc1ccc(N=Cc2ccccc2F)cc1	0.861 ± 0.099	0.887 ± 0.079	1.1 ± 0.064	0.304 ± 0.012	0.686 ± 0.028	1.36 ± 0.14	0.879 (active)
O=C(CCCCCl)NN1c2ccccc2CCc2ccccc21	1.18 ± 0.19	0.984 ± 0.11	1.09 ± 0.084	0.835 ± 0.022	1.18 ± 0.14	1.25 ± 0.29	1.01 (active)
COc1ccc(CNC23CC4CC(CC(C4)C2)C3)cc1OC	0.937 ± 0.072	0.899 ± 0.13	0.891 ± 0.092	0.959 ± 0.03	1.1 ± 0.23	1.1 ± 0.17	1.01 (active)
COc1ccc(OC)c(CN2CCCC(O)C2)c1 (centres undefined)	1.19 ± 0.075	1.01 ± 0.081	0.942 ± 0.027	0.963 ± 0.055	1.07 ± 0.061	1.06 ± 0.1	1 (active)
c1ccc(CSc2nnc(-c3cccnc3)o2)nc1	0.986 ± 0.056	1.09 ± 0.084	1 ± 0.074	0.992 ± 0.036	0.95 ± 0.13	0.858 ± 0.33	1 (active)
COc1ccc(S(=O)(=O)N2CCC(c3ccccc3)S(=O)(=O)CC2)cc1Cl (centres undefined)	0.831 ± 0.2	1.08 ± 0.082	0.978 ± 0.065	0.708 ± 0.024	1 ± 0.15	1.21 ± 0.32	0.999 (active)
CCCC(=O)Nc1ncnc2c1ncn2[C@@H]1O[C@@H]2OP(=O)([O-])OC[C@H]2[C@H]1OC(=O)CCC [Prestw-813]	1.27 ± 0.12	1.14 ± 0.079	1.14 ± 0.12	0.991 ± 0.056	1.41 ± 0.14	1.21 ± 0.16	1 (active)
COCCN1CCC(NC(=O)c2cnc3ccccc3n2)CC1	0.441 ± 0.024	1.02 ± 0.085	1.35 ± 0.072	0.951 ± 0.05	1.14 ± 0.25	1.2 ± 0.48	0.935 (active)
NCCCCC(NC(CCc1ccccc1)C(=O)O)C(=O)N1CCCC1C(=O)O (centres undefined)	1.33 ± 0.32	0.955 ± 0.083	1.03 ± 0.088	0.947 ± 0.032	1.09 ± 0.13	1.02 ± 0.13	0.998 (active)
CCOC(=O)C1=C(C)N(c2ccc(OC)cc2)C(=O)C1=Cc1ccc(C(C)C)cc1	0.903 ± 0.067	1.01 ± 0.083	0.804 ± 0.1	0.883 ± 0.03	1.36 ± 0.21	1.33 ± 0.12	0.997 (active)
CCOC(=O)CNS(=O)(=O)c1ccc([N+](=O)[O-])cc1	1.09 ± 0.093	1.05 ± 0.11	1.04 ± 0.061	0.997 ± 0.13	1.05 ± 0.044	1.09 ± 0.087	0.998 (active)
CCn1cc(C(=O)O)c(=O)c2cc(F)c(N3CCN(C)CC3)cc21.CS(=O)(=O)O.O.O	0.788 ± 0.11	1.13 ± 0.13	0.897 ± 0.05	0.863 ± 0.026	1.37 ± 0.12	1.07 ± 0.16	0.991 (active)
COc1ccc(C2CC(=O)c3c(O)cc(O)cc3O2)cc1O (centres undefined)	1.43 ± 0.35	1.14 ± 0.064	1.15 ± 0.073	0.845 ± 0.028	1.14 ± 0.21	1.1 ± 0.1	1 (active)
CCCCc1oc2ccccc2c1C(=O)c1cc(I)c(OCCN(CC)CC)c(I)c1 [Prestw-409]	0.41 ± 0.08	0.977 ± 0.075	1.15 ± 0.11	0.574 ± 0.025	1.32 ± 0.2	1.51 ± 0.29	1.04 (active)
CCOc1ccc2c(c1)C(c1ccccc1C(F)(F)F)CC(=O)N2 (centres undefined)	1.02 ± 0.17	1.05 ± 0.091	1.03 ± 0.1	1.09 ± 0.046	1.43 ± 0.33	1.57 ± 0.23	0.995 (active)
